Hit rate of the full screen: of about 5,500 compounds, about 2,000 (36%) were called active. Inconclusive results (about 18%) are left out. No stated cut-off is given here; in the data, active means normalized growth mostly below about 0.91 (no sharp cut-off); inconclusive means no clear call, values can overlap the other calls; inactive means mostly above about 0.92. Some of the results follow.
Assay: chemical genetic growth profiling, strain panel (AID 1159580);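 further: tested at 20 µM; growth read once vehicle control cultures reached saturation at 30 °C; 1 = growth at the plate median or of vehicle wells; lower values mean less growth of the strain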
Settings: growth OD

Measured: normalized growth

CC12CCC3C(CC=C4CC(O)CCC43C)C1CCC2=O (centres undefined)
active: S. cerevisiae deletion strains, locus YKL009W, strain mrt4, hits give low values 0.868 | S. cerevisiae deletion strains, locus YKL160W, strain elf1, hits give low values 0.858 | S. cerevisiae deletion strains, locus YLL001W, strain dnm1, hits give low values 0.902 | S. cerevisiae deletion strains, locus YLL026W, hits give low values 0.88 | S. cerevisiae deletion strains, locus YLR027C, strain aat2, hits give low values 0.849 | S. cerevisiae deletion strains, locus YLR039C, strain RIC1, hits give low values 0.516 | S. cerevisiae deletion strains, locus YLR221C, strain rsa3, hits give low values 0.779 | S. cerevisiae deletion strains, locus YLR262C, strain YPT6 (second series), hits give low values 0.441 | S. cerevisiae deletion strains, locus YLR268W, strain sec22, hits give low values 0.882 | S. cerevisiae deletion strains, locus YLR320W, strain mms22, hits give low values 0.429 | S. cerevisiae deletion strains, locus YLR342W, strain FKS1 (second series), hits give low values 0.781 | S. cerevisiae deletion strains, locus YLR418C, strain cdc73, hits give low values 0.766 | S. cerevisiae deletion strains, locus YML032C, strain rad52, hits give low values 0.855 | S. cerevisiae deletion strains, locus YMR058W, strain fet3, hits give low values 0.885 | S. cerevisiae deletion strains, locus YMR205C, strain PFK2, hits give low values 0.811 | S. cerevisiae deletion strains, locus YNL071W, strain lat1, hits give low values 0.513 | S. cerevisiae deletion strains, locus YNL209W, strain ssb2, hits give low values 0.927 | S. cerevisiae deletion strains, locus YNL248C, strain rpa49, hits give low values 0.777 | S. cerevisiae deletion strains, locus YNL307C, strain MCK1, hits give low values 0.707 | S. cerevisiae deletion strains, locus YNL322C, strain KRE1, hits give low values 0.924 | S. cerevisiae deletion strains, locus YNR052C, strain pop2, hits give low values 0.861 | S. cerevisiae deletion strains, locus YOL147C, strain pex11, hits give low values 0.91 | S. cerevisiae deletion strains, locus YOR001W, strain rrp6, hits give low values 0.8 | S. cerevisiae deletion strains, locus YOR070C, strain gyp1, hits give low values 0.81 | S. cerevisiae deletion strains, locus YOR083W, strain WHI5, hits give low values 0.86 | S. cerevisiae deletion strains, locus YOR184W, strain ser1, hits give low values 0.694 | S. cerevisiae deletion strains, locus YOR270C, strain vph1, hits give low values 0.578 | S. cerevisiae deletion strains, locus YOR290C, strain snf2, hits give low values 0.848 | S. cerevisiae deletion strains, locus YPL051W, strain arl3, hits give low values 0.861 | S. cerevisiae deletion strains, locus YPL078C, strain atp4, hits give low values 0.864 | S. cerevisiae deletion strains, locus YPL106C, strain sse1, hits give low values 1.27 [resistant] | S. cerevisiae deletion strains, locus YPR163C, strain tif3, hits give low values 0.893 | S. cerevisiae deletion strains, strain wtn01, hits give low values 0.854 | S. cerevisiae strains, strain wild type, hits give low values 0.877
inactive: S. cerevisiae deletion strains, locus YKL068W, hits give low values 1.02 | S. cerevisiae deletion strains, locus YKL085W, strain MDH1 (second series), hits give low values 0.983 | S. cerevisiae deletion strains, locus YKL085W, strain MDH1, hits give low values 0.983 | S. cerevisiae deletion strains, locus YKL190W, strain CNB1, hits give low values 0.929 | S. cerevisiae deletion strains, locus YKR001C, strain vps1, hits give low values 1.01 | S. cerevisiae deletion strains, locus YKR026C, strain gcn3, hits give low values 1.03 | S. cerevisiae deletion strains, locus YKR091W, strain srl3, hits give low values 1.02 | S. cerevisiae deletion strains, locus YLL041C, strain sdh2, hits give low values 0.999 | S. cerevisiae deletion strains, locus YLR058C, strain SHM2, hits give low values 0.908 | S. cerevisiae deletion strains, locus YLR102C, strain apc9, hits give low values 1.02 | S. cerevisiae deletion strains, locus YLR258W, strain gsy2, hits give low values 0.939 | S. cerevisiae deletion strains, locus YLR330W, strain CHS5, hits give low values 0.929 | S. cerevisiae deletion strains, locus YLR342W, strain FKS1, hits give low values 0.932 | S. cerevisiae deletion strains, locus YLR357W, strain rsc2, hits give low values 1.1 | S. cerevisiae deletion strains, locus YLR370C, strain arc18, hits give low values 0.993 | S. cerevisiae deletion strains, locus YLR371W, strain rom2, hits give low values 1.07 | S. cerevisiae deletion strains, locus YLR384C, strain iki3, hits give low values 1.03 | S. cerevisiae deletion strains, locus YML016C, strain PPZ1, hits give low values 0.979 | S. cerevisiae deletion strains, locus YML120C, strain ndi1, hits give low values 0.92 | S. cerevisiae deletion strains, locus YML124C, strain tub3, hits give low values 1 | S. cerevisiae deletion strains, locus YMR078C, strain ctf18, hits give low values 1.02 | S. cerevisiae deletion strains, locus YMR125W, strain sto1, hits give low values 0.971 | S. cerevisiae deletion strains, locus YMR129W, hits give low values 0.975 | S. cerevisiae deletion strains, locus YMR223W, strain ubp8, hits give low values 0.946 | S. cerevisiae deletion strains, locus YMR231W, strain pep5, hits give low values 0.989 | S. cerevisiae deletion strains, locus YMR263W, strain SAP30, hits give low values 0.976 | S. cerevisiae deletion strains, locus YMR307W, strain GAS1, hits give low values 1.11 | S. cerevisiae deletion strains, locus YNL067W, strain RPL9B, hits give low values 0.917 | S. cerevisiae deletion strains, locus YNL153C, strain GIM3, hits give low values 0.887 | S. cerevisiae deletion strains, locus YNL233W, strain BNI4, hits give low values 0.889 | S. cerevisiae deletion strains, locus YNL250W, strain rad50, hits give low values 0.947 | S. cerevisiae deletion strains, locus YNL271C, strain bni1, hits give low values 0.993 | S. cerevisiae deletion strains, locus YNL298W, strain CLA4, hits give low values 0.929 | S. cerevisiae deletion strains, locus YNL322C, strain KRE1 (second series), hits give low values 1.01 | S. cerevisiae deletion strains, locus YNR049C, strain mso1, hits give low values 1.01 | S. cerevisiae deletion strains, locus YOL006C, strain TOP1, hits give low values 0.572 | S. cerevisiae deletion strains, locus YOL012C, strain htz1 1.48 | S. cerevisiae deletion strains, locus YOR061W, strain CKA2, hits give low values 0.907 | S. cerevisiae deletion strains, locus YOR069W, strain VPS5, hits give low values 0.962 | S. cerevisiae deletion strains, locus YOR080W, strain dia2, hits give low values 0.974 | S. cerevisiae deletion strains, locus YOR106W, strain vam3, hits give low values 0.89 | S. cerevisiae deletion strains, locus YOR136W, strain idh2, hits give low values 1.01 | S. cerevisiae deletion strains, locus YOR144C, strain elg1, hits give low values 0.987 | S. cerevisiae deletion strains, locus YOR265W, strain rbl2, hits give low values 0.969 | S. cerevisiae deletion strains, locus YOR316C, strain cot1, hits give low values 1.04 | S. cerevisiae deletion strains, locus YPL240C, strain hsp82, hits give low values 1.01 | S. cerevisiae deletion strains, locus YPL241C, strain CIN2, hits give low values 1.02 | S. cerevisiae deletion strains, locus YPR119W, strain clb2, hits give low values 1.05 | S. cerevisiae deletion strains, locus YPR141C, strain kar3, hits give low values 1.06 | S. cerevisiae deletion strains, locus YPR167C, strain met16, hits give low values 0.928

— PubChem BioAssay AID1159580 (chemical genetic matrix, 2015)
